Hits are enriched below; roughly 7.6% of the tested compounds scored in any of these assays.
M1 ag: M1 muscarinic receptor agonism; CHO-M1 cells, Fluo-4 calcium fluorescence, agonist mode; hits give high values; B-score at 10 µM; actives 3% (n = 64,000); AID 626;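 active means fluorescence rise, raw or as B-score row- and column-corrected plate score, outside the 99.7% band of its plate's samples, either direction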
PLAP act: human PLAP activation. P05187. purified PLAP enzyme, luminescent substrate read-out; hits give high values. activation fold at 20 µM. actives 1.2% (n = 96,000); in the data active means activation fold above about 2
M1 antagonist: blocks the rat M1 muscarinic receptor response to acetylcholine. P08482. CHO-M1 cells, Fluo-4 calcium, ACh EC80 antagonist mode; hits give low values. B-score at 10 µM. actives 3.4% (n = 64,000);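 active means calcium fluorescence response, raw or row-and-column corrected B-score, differing from the plate sample mean either way at a set confidence level, mostly lower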
Cav3 T inh: human Cav3.2 channel inhibition, primary screen; AID 449739; B-score at 10 µM; actives 4% (n = 100,000); Cav3.2-expressing cells, Fluo-4 calcium fluorescence FDSS; hits give low values; O95180;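 active means single-dose well whose peak fluorescence ratio is a statistical outlier from its plate by either plate-standardised score or position-corrected B-score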
Target sequence (O95180 whole entry, looked up): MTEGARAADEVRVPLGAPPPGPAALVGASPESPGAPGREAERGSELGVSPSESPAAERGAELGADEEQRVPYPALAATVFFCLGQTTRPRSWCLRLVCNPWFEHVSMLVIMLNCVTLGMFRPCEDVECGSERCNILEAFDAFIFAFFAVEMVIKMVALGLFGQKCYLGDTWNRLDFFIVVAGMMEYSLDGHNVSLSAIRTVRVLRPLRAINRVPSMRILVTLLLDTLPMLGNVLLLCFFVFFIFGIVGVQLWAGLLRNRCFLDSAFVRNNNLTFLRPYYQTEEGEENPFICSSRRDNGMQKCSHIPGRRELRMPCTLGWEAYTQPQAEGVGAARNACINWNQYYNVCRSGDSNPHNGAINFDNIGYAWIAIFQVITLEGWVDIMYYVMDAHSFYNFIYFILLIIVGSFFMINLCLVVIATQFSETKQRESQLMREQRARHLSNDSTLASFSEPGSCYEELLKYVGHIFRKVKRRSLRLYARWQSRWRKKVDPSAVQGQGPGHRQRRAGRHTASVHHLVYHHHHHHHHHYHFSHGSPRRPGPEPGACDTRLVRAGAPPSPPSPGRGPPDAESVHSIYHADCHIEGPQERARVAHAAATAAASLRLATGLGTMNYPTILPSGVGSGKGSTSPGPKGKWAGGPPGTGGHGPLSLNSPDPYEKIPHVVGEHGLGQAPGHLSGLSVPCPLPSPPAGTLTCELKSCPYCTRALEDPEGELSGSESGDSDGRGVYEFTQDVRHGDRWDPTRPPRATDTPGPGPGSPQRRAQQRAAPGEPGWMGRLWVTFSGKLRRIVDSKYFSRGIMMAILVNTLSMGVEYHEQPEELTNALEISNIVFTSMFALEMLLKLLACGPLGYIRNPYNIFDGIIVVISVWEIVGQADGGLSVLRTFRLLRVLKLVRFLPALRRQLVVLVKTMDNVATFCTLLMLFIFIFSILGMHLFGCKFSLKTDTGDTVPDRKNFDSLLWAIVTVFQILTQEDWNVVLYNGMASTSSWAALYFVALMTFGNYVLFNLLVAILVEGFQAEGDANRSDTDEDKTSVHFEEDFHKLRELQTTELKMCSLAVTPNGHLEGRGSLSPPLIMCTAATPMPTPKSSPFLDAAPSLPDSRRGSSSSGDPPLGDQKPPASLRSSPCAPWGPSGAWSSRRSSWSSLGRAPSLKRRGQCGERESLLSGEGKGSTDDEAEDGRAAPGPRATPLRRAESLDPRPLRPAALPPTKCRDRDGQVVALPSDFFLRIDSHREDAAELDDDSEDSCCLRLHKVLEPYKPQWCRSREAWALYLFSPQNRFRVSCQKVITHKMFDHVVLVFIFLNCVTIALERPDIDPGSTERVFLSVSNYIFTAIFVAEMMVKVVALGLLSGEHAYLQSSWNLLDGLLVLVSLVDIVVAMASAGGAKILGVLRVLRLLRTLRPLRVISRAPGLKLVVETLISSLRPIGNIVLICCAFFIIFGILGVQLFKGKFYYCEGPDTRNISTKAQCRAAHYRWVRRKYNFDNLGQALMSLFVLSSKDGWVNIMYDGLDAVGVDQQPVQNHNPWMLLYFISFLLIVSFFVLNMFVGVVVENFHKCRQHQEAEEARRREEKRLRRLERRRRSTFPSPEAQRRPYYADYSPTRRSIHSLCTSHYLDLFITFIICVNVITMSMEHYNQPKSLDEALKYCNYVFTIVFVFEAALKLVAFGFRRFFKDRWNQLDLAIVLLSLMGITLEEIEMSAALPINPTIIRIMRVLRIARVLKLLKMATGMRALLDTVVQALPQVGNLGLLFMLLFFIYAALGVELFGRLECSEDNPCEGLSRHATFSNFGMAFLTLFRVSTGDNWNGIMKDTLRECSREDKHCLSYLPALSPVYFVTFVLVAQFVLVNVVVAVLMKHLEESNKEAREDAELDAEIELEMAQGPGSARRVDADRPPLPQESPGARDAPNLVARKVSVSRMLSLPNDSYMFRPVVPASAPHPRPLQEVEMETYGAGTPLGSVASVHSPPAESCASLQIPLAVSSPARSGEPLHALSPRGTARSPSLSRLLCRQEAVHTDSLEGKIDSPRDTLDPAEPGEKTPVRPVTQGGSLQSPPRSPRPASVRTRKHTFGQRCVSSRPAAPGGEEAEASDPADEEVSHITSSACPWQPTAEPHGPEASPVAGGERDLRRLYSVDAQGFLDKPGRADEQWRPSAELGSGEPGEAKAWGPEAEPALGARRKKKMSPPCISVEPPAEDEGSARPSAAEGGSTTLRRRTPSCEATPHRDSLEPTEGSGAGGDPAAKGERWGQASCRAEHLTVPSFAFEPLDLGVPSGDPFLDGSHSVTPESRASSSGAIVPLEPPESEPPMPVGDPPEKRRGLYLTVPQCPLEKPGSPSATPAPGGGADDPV
The depositor's hits bear a star; . = not tested or not shown.

SMILES | M1 ag | PLAP act | M1 antagonist | Cav3 T inh
COC(=O)C1=C(Nc2ccc(C)cc2)C=C(C)C(C(=O)OC)C1c1ccc(OC)cc1 (centres undefined) | . | . | . | -4.11*
CC1CCC2(CC1)C(Nc1cccc(Cl)c1)=NC(=S)N2CC#N (centres undefined) | . | . | . | -4.35
CC(C)C(=O)NCCc1nc2ccccc2n1CCCOc1ccc(Cl)cc1 | . | 1.6 | . | -5.65*
CCn1cc(C(=O)OCC(=O)OC2CC(C)CCC2C(C)C)c(=O)c2ccc(C)nc21 (centres undefined) | -0.443 | 1.4 | -0.154 | -6.38*
COc1ccccc1N1CCN(CC(O)COc2cccc3ccccc23)CC1 (centres undefined) | 0.0154 | . | -0.936 | -4.46*
CC1C/C(=C/c2cccn2C)C(=O)/C(=C/c2cccn2C)C1 (centres undefined) | . | 1.4 | . | -13.7*
O=C(CSC(=S)N1CCCCC1)Nc1nc(-c2ccccc2)c(-c2ccccc2)o1 | . | 0.9 | . | -3.95*
CS(=O)(=O)N(CC(=O)NCc1cccnc1)Cc1ccc(Cl)cc1 | 0.364 | 1 | -0.29 | 0.796
CCc1cccc(CC)c1-n1c(SCn2nnc3ccccc3c2=O)nnc1-c1cccnc1 | . | 1.7 | . | -5.28*
N=C1C(c2nc3ccccc3c(=O)[nH]2)=C(O)CN1c1ccccc1 | . | 2.2* | . | -1.5
CS(=O)(=O)N1CCCC(C(=O)NCc2ccc(F)cc2Cl)C1 (centres undefined) | -1.04 | 1 | 1.66 | 0.628
O=C(CSCc1cccc(Cl)c1)N1CCN(Cc2ccc3c(c2)OCO3)CC1 | . | 1.8 | . | -5.14*
CC1(C)Cc2c(C#N)c(N3CCN(C(=O)c4ccco4)CC3)nc(-c3ccco3)c2CS1 | 0.682 | . | -0.0813 | -0.0764
C=CCNC(=S)NNC(=O)c1ccc2c(c1)OCO2 | . | 2.2* | . | 0.703
Cc1nc(NC(C)C)c2cnn(CCc3ccccc3)c2n1 | . | 1.2 | . | 1.44
Cc1cccc(CCNC(=O)c2nnc(Cc3ccc(Cl)cc3)o2)c1 | -0.0236 | . | 0.00517 | .
CC(C)(C)NC(=O)C12CCC(C)(c3nc4ccccc4nc31)C2(C)C (centres undefined) | . | 1.9 | . | -1.46
COc1ccc(OC)c(S(=O)(=O)N2c3cc(F)ccc3CCC2C)c1 (centres undefined) | 0.638 | 1.1 | 0.621 | -2.23
O=C(c1ccccc1Nc1ccc(SC(F)F)cc1)N1CCCCC1 | . | 1.1 | . | -7.05*
CN(Cc1ccccc1)c1nc2c(c(=O)[nH]c(=O)n2C)n1CCOc1ccccc1 | 0.891 | 1.4 | -0.00602 | -4.82*
Cc1nc(N)nc2c1CCCC2 | . | 1 | . | 0.37
CCOc1cc(N2CCOCC2)c(OCC)cc1NS(=O)(=O)c1ccc(Cl)s1 | 0.117 | 1 | -1.08 | -3.66
O=C(NCc1ccccc1)c1cccc(COc2ccccc2Cl)c1 | . | 0.7 | . | -6.53*
O=C(NC1(C(F)(F)F)C(=O)Nc2c1c(=O)[nH]c(=O)n2Cc1ccco1)C1CCCCC1 (centres undefined) | 0.0207 | 1 | 0.759 | -1.3
COc1ccc(O)c(C(=O)c2cnc3onc(C)c3c2)c1 | -0.464 | 1.1 | -0.0874 | -1.8
SMILES | M1 ag | PLAP act | M1 antagonist | Cav3 T inh
COc1ccc(NC(=O)Nc2cc(C)ccc2OC(F)F)c(OC)c1 | 1.43 | 0.9 | 2.02* | -4.01
C#CCNC(=O)C1=C[C@H](C2CCCCC2)C[C@H](OCCCCO)O1 | . | . | . | -0.124
COCOc1ccc(C=O)cc1OCOC | . | . | . | 0.188
CN(Cc1ccccc1)c1nc2c(c(=O)n(C)c(=O)n2C)n1CCCc1ccccc1 | . | 2.1* | . | -6.25*
Cc1ccc(NC(=O)CS(=O)Cc2nc(-c3ccc(C)cc3)oc2C)cc1 (centres undefined) | . | 1.1 | . | -4.57*
CCOC(=O)c1nnc(-c2ccccc2)o1 | 0.205 | 0.9 | 0.0856 | -4.5*
CNC(=O)c1cc2cc(OC)ccc2oc1=N | 0.968 | 0.7 | 0.358 | -0.488
COc1ccc(NC(=O)N2Cc3ccccc3CC2C(=O)NC(C)(C)C)cc1 (centres undefined) | . | 0.9 | . | 0.665
Cc1cc(C(=O)NCc2cc(C)n(C)n2)sc1-c1ccccc1 | 2.97* | 1.4 | -1.06 | 0.0517
Clc1ccccc1-c1nnc2sc(C3COc4ccccc4O3)nn12 (centres undefined) | -0.958 | 1.3 | 0.04 | 0.724
c1ccc(Cc2nc3ccccc3n2Cc2ccccc2)cc1 | . | 0.9 | . | -4.34*
CC1=C(C(=O)Nc2ccccc2)C(c2ccc(C)o2)N2C(=O)CSC2=N1 (centres undefined) | -0.0249 | 1.5 | 0.0456 | -7.9*
COc1ccc(Oc2c(Cl)cnn(-c3ccc(C)cc3)c2=O)cc1 | . | 0.8 | . | 1.01
COc1ccc(CNC(=O)NS(=O)(=O)c2ccc(C)cc2)cc1 | . | . | . | 0.0503
C=C(C)COc1ccc(-c2[nH]ncc2-c2ccc(OC)c(OC)c2)c(O)c1 | 1.62 | 1.2 | 0.0864 | -1.12
Cc1c2cc(O)c(=O)cc-2oc2cc(O)c(O)cc12 | . | 0.6 | . | -3.9*
COc1ccc(-c2cnc(SCC(=O)Nc3nc(C(C)(C)C)cs3)n2Cc2ccco2)cc1 | . | . | . | -5.69*
CCOCCOCCC(C(=O)OCC)P(=O)(c1ccccc1)c1ccccc1 (centres undefined) | . | 1.1 | . | 0.171
COC(=O)c1cc(OC)c(OC)cc1NC(=O)Nc1ccc(OC)cc1OC | 0.769 | 1.2 | 0 | 0.608
O=C(c1ccco1)N1CCN(C2CCCC2)CC1 | -0.357 | 1 | 0.54 | .
N#Cc1c(NC(=O)CSc2n[nH]c(Cc3ccccc3)n2)oc(-c2ccccc2)c1-c1ccccc1 | -0.41 | 1.7 | -0.741 | -6.36*
CCOc1ccc(NC(=O)CN(c2cccc(C(F)(F)F)c2)S(C)(=O)=O)cc1 | . | 0.9 | . | -3.79*
COc1ccc(-c2nc3ccccc3n2Cc2ccccc2)cc1 | . | 1.7 | . | -9.91*
COC(=O)c1ccccc1NC(=O)c1cccc(NC(=O)c2ccc(Br)o2)c1C | -0.0482 | 0.9 | -0.733 | -5*
CCC(C)(C)n1nnnc1C(c1cc2ccc(OC)cc2[nH]c1=O)N1CCc2ccccc21 (centres undefined) | 1.43 | 1.5 | -0.46 | -3.89*
SMILES | M1 ag | PLAP act | M1 antagonist | Cav3 T inh
N#Cc1cc2c(nc1SCC1COc3ccccc3O1)CCC2 (centres undefined) | -0.118 | 0.9 | -0.25 | -6.24*
COc1ccccc1NC(=O)N1c2ccc(F)cc2CCC1C (centres undefined) | 1.32 | 1.2 | 0.218 | -5.1*
O=C(NCc1ccco1)c1ccc(S(=O)(=O)N2CCCc3ccccc32)cc1 | -0.833 | 0.8 | -1.11 | -3.89*
COc1c(N2CCN(C(=S)Nc3ccc(F)cc3)C(C)C2)c(F)cc2c(=O)c(C(=O)O)cn(C3CC3)c12 (centres undefined) | . | 1 | . | 3.6*
CCC(=O)Nc1nc2n(n1)C(c1ccc(OC)cc1)C=C(c1ccccc1)N2 (centres undefined) | . | 1.3 | . | -2.15
O=C(CSc1ccc(Cl)cc1)N1CCN(c2ncc(C(F)(F)F)cc2Cl)CC1 | . | 1.1 | . | -3.81*
CCOC(=O)CSc1cc(CSc2ccccc2)nc(-c2ccccc2)n1 | . | 1 | . | -1.07
Cc1ccccc1NC(=S)NNC(=O)c1csc2c1CCC(C)C2 (centres undefined) | . | 1.4 | . | -2.49
COc1ccc2nc(SCC(=O)Nc3ccccc3C#N)[nH]c2c1 | -0.682 | 2.1* | 0.00212 | -0.321
COc1cc(/C=C(/C(=O)c2cccs2)c2nc3ccccc3[nH]2)cc(OC)c1O | . | 0.4 | . | .
CC(NC(=O)NC1CCCCC1)C(c1cccs1)N1CCN(c2ccccc2)CC1 (centres undefined) | . | 1.5 | . | -2.8
C=C(C)COc1ccc(-c2[nH]ncc2Oc2ccccc2OCC)c(O)c1 | 1.17 | 1.8 | -0.406 | -0.456
O=S(=O)(c1ccc2c(c1)C(=NO)c1cc(S(=O)(=O)N3CCCCC3)ccc1-2)N1CCCCC1 | -1.32 | 1 | -0.48 | -6.43*

Source: PubChem BioAssay (several laboratories)
